Shown are actives, neighbours in structure and some others; about 10% of the full set was active somewhere.
SW480 rereplic – A quantitative high throughput screen for small molecules that induce DNA re-replication in SW480 colon adenocarcinoma cells | Potency, µM (highest dose often 46.1 µM), without a hit: top-dose re-replication activation, usual class: activators | 340,000 compounds, 1.8% hits | AID 624297, 2012 | SW480 DNA re-replication, Hoechst DNA content imaging, 48 h; also: % of control where 0% means no effect; nearly all actives have a fitted effect of over 55% in size
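Quantitative HTS format with DMSO vehicle controls; 48 hr drug incubation at 37 C, then 40 min Hoechst staining and scanning imager measurement at 405 nm excitation.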
KB-3-1 tox – qHTS assay for MDR1-selective chemotherapeutics: Primary screen using the parental adenocarcinoma cell KB-3-1 | 400,000 compounds, 1.4% hits | AID 1347075, 2019 | KB-3-1 viability, CellTiter-Glo ATP luminescence, 72 h | Potency, µM (series often up to 46.1 µM), hits mostly cytotoxic; also: % is scaled to controls: 0 for no effect and ±100 for the full control effect; nearly all actives have a fitted effect of over 60% in size
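KB-3-1 parental drug-naive adenocarcinoma cells in DMEM/10% FBS, incubated 72 h at 37 C with pin-transferred compounds across a concentration series. Viability by CellTiter-Glo luminescence; concentration-response curves fitted after normalization.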
MCF10A rerep – A quantitative high throughput screen for small molecules that induce DNA re-replication in MCF 10a normal breast cells; MCF 10A DNA re-replication, Hoechst nuclear intensity, 48 h; Potency, µM (top dose mostly 46.1 µM), inactives show at the highest dose activity, positive = re-replication, hits mostly activators; 350,000 compounds, 2.9% hits; AID 624296, 2012; also: % of control where 0% means no effect; nearly all actives have a fitted effect of over 50% in size
Gal4-VP16 FLuc – VP16 counterscreen qHTS for inhibitors of ROR gamma transcriptional activity; Drosophila S2 Gal4-VP16 UAS-luciferase, luminescence, 20 h; 310,000 compounds, 3.5% hits; AID 2546, 2010; Potency, µM (top dose mostly 53.6 µM), without a hit: at the top dose activity, negative = inhibition, hits mostly inhibitors;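 also: Gal4-VP16 expression switched on by copper sulfate through the metallothionein promoter; % is scaled to controls: 0 for no effect and ±100 for the full control effect; nearly all actives have a fitted effect of over 50% in size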
RORg inh – qHTS for inhibitors of ROR gamma transcriptional activity. Nuclear receptor ROR-gamma (Mus musculus), P51450. Drosophila S2 Gal4-RORgamma UAS-luciferase reporter, 20 h. Potency, µM (doses to about 53.6 µM), inactives show top-dose activity change, negative = inhibition, most hits filed as inhibitors. 310,000 compounds, 5.4% hits; also: % is scaled to controls: 0 for no effect and ±100 for the full control effect; nearly all actives have a fitted effect of over 60% in size
Target sequence (P51450 whole entry, looked up, the tested form may be a part): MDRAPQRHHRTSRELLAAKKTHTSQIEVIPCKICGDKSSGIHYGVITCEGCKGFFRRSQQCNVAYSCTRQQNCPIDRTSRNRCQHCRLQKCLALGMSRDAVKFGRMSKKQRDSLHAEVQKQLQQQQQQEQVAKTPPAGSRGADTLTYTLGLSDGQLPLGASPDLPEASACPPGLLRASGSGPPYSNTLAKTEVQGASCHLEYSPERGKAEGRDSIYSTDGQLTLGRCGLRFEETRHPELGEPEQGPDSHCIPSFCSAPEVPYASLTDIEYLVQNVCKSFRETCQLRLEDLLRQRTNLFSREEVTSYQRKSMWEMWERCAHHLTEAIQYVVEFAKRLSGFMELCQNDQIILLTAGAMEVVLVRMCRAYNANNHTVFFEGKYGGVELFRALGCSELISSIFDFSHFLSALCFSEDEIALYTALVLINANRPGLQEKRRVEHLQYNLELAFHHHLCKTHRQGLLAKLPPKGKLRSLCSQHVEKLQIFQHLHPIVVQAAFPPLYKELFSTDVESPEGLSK
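Luciferase reporter read in Schneider cells carrying Gal4-RORγ (mouse) and UAS-Photinus luciferase; cells given compound 1 h before 700 uM copper sulfate induction, then incubated 20 h at ambient temperature.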
KB-V1 MDR tox – qHTS assay for MDR1-selective chemotherapeutics: Primary screen using the drug-selected MDR subline cells KB-V1. KB-V1 MDR cells viability, CellTiter-Glo, 72 h. Potency, µM (doses to about 46.1 µM), most hits filed as cytotoxic. 400,000 compounds, 3.4% hits; also: % is scaled to controls: 0 for no effect and ±100 for the full control effect; nearly all actives have a fitted effect of over 60% in size
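Potencies derive from concentration-effect curves fitted to normalized luminescence (CellTiter-Glo) of KB-V1 cells treated for 72 h at 37 degrees C in phenol-red-free DMEM containing 10% FBS.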
The depositor's hits bear a star; i = inactive; u = inconclusive; x = no result given; [ ] = remark or other dose. Calls follow the shape of the dose curve; as a rule, active = well fitted curve in the direction sought with a large enough effect; inconclusive = small, poorly fitted or top-dose-only effect, or another doubt; inactive = no such curve, though single readings can be large; an effect the other way counts as inactive or inconclusive. Potency is read from the fitted curve at half-maximal effect.

SMILES	SW480 rereplic	KB-3-1 tox	MCF10A rerep	Gal4-VP16 FLuc	RORg inh	KB-V1 MDR tox
Cc1ccc(NC(=O)C(OC(=O)c2ccc(F)cc2)c2ccccc2)cc1Cl (configuration not stated)	2%	i	0%	-17%	42%	i
COc1cccc(-c2nnc3sc(CN4CCCCC4)cn23)c1	x	2.6µM*	x	x	x	i
COc1cccc(C(=O)OCCN2CCOCC2)c1	1%	i	1%	-1%	-3%	u
CN(C)c1ccc(C=C(C#N)C(=O)c2ccccc2)cc1Br	x	i	x	x	x	i
CCN(CC)CCCNC1=C(Cl)C(=O)c2ccccc2C1=O	u	i	u	u	7.9µM*	u
CC1(Cc2cccc(C(F)(F)F)c2)C(=O)Nc2ccc(-c3ccc(F)c(Cl)c3)cc21 (configuration not stated)	x	i	x	x	x	i
COc1ccc(-c2c(C)[nH]n3c(=O)c(Cc4ccccc4)c(C)nc23)cc1OC	u	i	u	u	3.5µM*	i
COc1ccc(CCC(=O)NO)cc1	x	i	x	x	x	u
COc1cc(/C=C/c2ccc3ccccc3n2)cc(OC)c1OC	x	2.6µM*	x	x	x	u
Cc1ccccc1C(=O)Nc1nnc(-c2ccco2)o1	-2%	i	2%	-10%	2%	u
CCC(=O)Nc1ccc(/C(C)=N/NC(=O)c2c(Br)c(C)nn2C)cc1	12%	i	10%	6%	10%	7.3µM*
Cc1ccc(C(=O)NNC(=O)COc2ccc(Cl)cc2C)o1	2%	i	-2%	x	x	i
O=C1N/C(=N\N=C\c2cccnc2)SC1Cc1ccc(SC(F)F)cc1 (configuration not stated)	25%	u	u	0.71µM*	0.5µM*	4.1µM*
O=C(NC1CCCCC1)C(C1CC1)n1c(=O)c(-c2cc3ccccc3[nH]2)nc2ccccc21 (configuration not stated)	x	u	x	x	x	23µM*
CC1CC(C)CN(S(=O)(=O)CCNC(=O)c2ccc3c(c2)OCO3)C1 (configuration not stated)	-126%	i	-11%	x	x	i
CC(C)c1nnc(NC(=O)c2sc3ccccc3c2Cl)s1	1%[9.22 µM]	i	21%	u	8.9µM*	i
Clc1ccccc1/C=N/NC1=Nc2cccc3cccc1c23	u	i	u	u	0.28µM*	i
CCc1ccc(NC(=O)[C@H](NC(=O)[C@@H]2Cc3ccccc3CN2)c2ccccc2)cc1	u	i	0%	-1%	2%	u
CCOc1ccc(-c2nonc2NC(=O)c2oc3c(C)c(C)ccc3c2C)cc1OCC	x	i	x	x	x	i
COc1ccc(C)cc1-n1cnc2cc(C(=O)NC3CCCCCC3)ccc21	x	i	x	x	x	u
COc1cccc(Oc2ccc(C(F)(F)F)cc2NC(=O)c2cccc(F)c2)c1	-3%	u	-53%	3%	18%	21µM*
CCOC(=O)CNC(=O)CSc1nc(N)cc(N)n1	-13%	i	7%	6%	-19%	i
O=C(C(=O)N1CCCc2ccccc21)N1CCCc2ccccc21	-16%	i	0%	-8%	20%	i
CSc1nnc(-c2sccc2OCc2ccc(C)cc2)n1C	u	u	u	0%	-8%	18µM*
CC(C)(C)c1ccc(C(=O)O/N=C(\N)c2ccccn2)cc1	u	i	1%	5µM*	0.16µM*	i
SMILES	SW480 rereplic	KB-3-1 tox	MCF10A rerep	Gal4-VP16 FLuc	RORg inh	KB-V1 MDR tox
C[C@@H]1CC2C3CCC4=CC(=O)C=C[C@]4(C)[C@@]3(F)[C@@H](O)C[C@]2(C)[C@@]1(O)C(=O)COC(=O)c1cccc(S(=O)(=O)O)c1 (some centres not stated)	-5%	x	4%	6%	22%	x
Cc1cc(C)c(Cn2c(=O)n(CCCCC(=O)NCc3ccccc3Cl)c(=O)c3ccccc32)c(C)c1	x	i	x	x	x	i
COc1cc(O)c(C(CC(=O)N2CCCC(C)C2)c2ccc(N(C)C)cc2)c(OC)c1 (configuration not stated)	-21%[9.22 µM]	i	-5%	-9%	2µM*	i
O=C(CS(=O)(=O)c1ccc(F)cc1)Nc1nnc(-c2ccccc2Cl)o1	-4%	i	17%	x	x	i
FC(F)Oc1ccc(NC(=S)NCc2ccccc2)cc1Cl	u	u	15%	u	14µM*	u
Cc1ccc2oc(=O)c3cnn(CC(=O)N(CCC(C)C)Cc4ccco4)c3c2c1	-7%	i	13%	-1%	-22%	i
Cc1ccc(N(Cc2cc3ccccc3[nH]c2=O)S(C)(=O)=O)cc1	1%	i	5%	-16%	24%	i
Cc1ccc(Nc2nc(NCc3ccco3)nc3nccnc23)cc1	x	u	x	x	x	i
Cc1ncc([N+](=O)[O-])n1CCOC(=O)NC(NCc1ccccc1Cl)C(Cl)(Cl)Cl (configuration not stated)	u	u	25%	-15%	12%	7.3µM*
Cc1cc(=O)c(C(=O)Nc2cccc(C(=O)NC3CC3)c2)nn1-c1ccccc1	x	i	x	x	x	i
CCCNC(=O)Cn1nc(-c2ccc(C)c(C)c2)c2cnc3ccc(F)cc3c21	x	i	x	x	x	i
CCC1CCc2sc(C(=O)NCC(c3ccc(OC)cc3)N3CCCC3)cc2C1 (configuration not stated)	u	u	u	x	x	9.2µM*
